The results in this text go back to PubChem BioAssay (NCI).

A short description of assay [1]: NCI Yeast Anticancer Drug Screen. Data for the rad50 strain (AID 155).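 Note: 0% = growth of vehicle-only cultures of the same strain.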 To be noted: S. cerevisiae rad50 strain growth inhibition, stronger effect = higher value. A digest of the protocol: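 Growth of the mutant yeast was measured after compound exposure and referenced to vehicle-treated cultures.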
Assay [2] is described as follows: NCI Yeast Anticancer Drug Screen. Data for the mec2-1 strain (AID 157). To be noted: S. cerevisiae mec2-1 strain, stronger effect = higher value. A digest of the protocol:
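Vehicle-treated cultures served as reference for growth inhibition of compound-exposed mec2-1 yeast.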

Assay [3] in a line: NCI Yeast Anticancer Drug Screen. Data for the sgs1 mgt1 strain (AID 161).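 Note: 0% = growth of cultures given vehicle only.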 To be noted: S. cerevisiae sgs1 mgt1 strain, stronger effect = higher value. A digest of the protocol:
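Test agents were incubated with a DNA-repair-mutant yeast strain. Growth was then read and compared against vehicle-treated controls.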

Assay [4] can be described thus: NCI Yeast Anticancer Drug Screen. Data for the cln2 rad14 strain (AID 165).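 Note: 0% = growth equal to vehicle treated cultures.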 To be noted: S. cerevisiae cln2 rad14 strain, stronger effect = higher value. An outline of the steps: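 Each compound was tested on cln2 rad14 yeast. Inhibition of growth was calculated against vehicle-exposed controls.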
Assay [5] can be described thus: NCI Yeast Anticancer Drug Screen. Data for the bub3 strain (AID 167). To be noted: S. cerevisiae bub3 mutant strain, stronger effect = higher value. An outline of the steps:
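Whole-cell yeast assay. The mutant strain was incubated with compounds, and growth inhibition was determined by comparison with vehicle-treated cells.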

Assay [6] can be described thus: NCI Yeast Anticancer Drug Screen. Data for the mlh1 rad18 strain (AID 175). To be noted: S. cerevisiae mlh1 rad18 strain growth inhibition, stronger effect = higher value. A digest of the protocol:
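Vehicle-treated cultures served as the reference for growth inhibition in a yeast strain carrying DNA damage repair alterations exposed to each compound.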

Where [7] appears, read: at 5.0 µM (retest, dose inferred, filed as 0.5).
Where [8] appears, read: at 50.0 µM (retest, dose inferred, filed as 5.0).

The panel holds about 79,000 compounds, 15% with a hit somewhere; the sample as a whole holds those more often. Calls of active or inactive are those of the source. Cut-off read from the data, not from the text of the source: active = growth inhibition above about 70%; inactive = the rest.

`CCCCCCCCCCCCCCCCCC[N+](C)(C)Cc1ccc(C[N+](C)(C)CCCCCCCCCCCCCCCCCC)cc1`: the growth inhibition in assay [1] (setting [7]) was -5% (inactive); in assay [1] (setting [8]), 22% (inactive); in assay [1] (at 50.0 µM) it was 1.5% (inactive); in assay [2] (setting [7]), -3% (inactive); in assay [2] (setting [8]), 7% (inactive); in assay [2] (at 50.0 µM), 35.3% (inactive). Also, the growth inhibition is 5% (inactive) in assay [3] (setting [7]); 51% (inactive) in assay [3] (setting [8]); 71.3% (active) in assay [3] (at 50.0 µM); -2% (inactive) in assay [4] (setting [7]); -9% (inactive) in assay [4] (setting [8]); 44.9% (inactive) in assay [4] (at 50.0 µM). Besides, the growth inhibition was -4% (inactive) in assay [5] (setting [7]); 11% (inactive) in assay [5] (setting [8]); 5.05% (inactive) in assay [5] (at 50.0 µM); -3% (inactive) in assay [6] (setting [7]); 26% (inactive) in assay [6] (setting [8]); 8.2% (inactive) in assay [6] (at 50.0 µM).

Regarding `Cc1ccccc1Nc1nc(-c2ccccc2)nc(N)c1N=O`, the growth inhibition in assay [1] (setting [7]) is 9% (inactive); in assay [1] (setting [8]) it was 98% (active); in assay [1] (at 50.0 µM), 59.2% (inactive); in assay [2] (setting [7]) it was 9% (inactive); in assay [2] (setting [8]), 98% (active); in assay [2] (at 50.0 µM), 43% (inactive). For the same molecule, the growth inhibition is 32% (inactive) in assay [3] (setting [7]); 98% (active) in assay [3] (setting [8]); 72.8% (active) in assay [3] (at 50.0 µM); 13% (inactive) in assay [4] (setting [7]); 97% (active) in assay [4] (setting [8]); 28.6% (inactive) in assay [4] (at 50.0 µM). In addition, the growth inhibition in assay [5] (setting [7]) was 4% (inactive); in assay [5] (setting [8]), 97% (active); in assay [5] (at 50.0 µM), 45% (inactive); in assay [6] (setting [7]), 9% (inactive); in assay [6] (setting [8]) it was 97% (active); in assay [6] (at 50.0 µM), 59% (inactive).

For the molecule `Nc1ccc(C(=O)/C=C/c2ccccc2O)cc1`, the growth inhibition was -3% (inactive) in assay [1] (setting [7]); 37% (inactive) in assay [1] (setting [8]); -21.9% (inactive) in assay [1] (at 50.0 µM); -5% (inactive) in assay [2] (setting [7]); 2% (inactive) in assay [2] (setting [8]); 28.1% (inactive) in assay [2] (at 50.0 µM). Further, the growth inhibition was 15% (inactive) in assay [3] (setting [7]); -1% (inactive) in assay [3] (setting [8]); -9% (inactive) in assay [3] (at 50.0 µM); -19% (inactive) in assay [4] (setting [7]); -14% (inactive) in assay [4] (setting [8]); 2.4% (inactive) in assay [4] (at 50.0 µM). For the same molecule, the growth inhibition in assay [5] (setting [7]) is -19% (inactive); in assay [5] (setting [8]) it was 23% (inactive); in assay [5] (at 50.0 µM), -15.8% (inactive); in assay [6] (setting [7]) it was -6% (inactive); in assay [6] (setting [8]), -1% (inactive); in assay [6] (at 50.0 µM) it was -1.15% (inactive).

Take `O=C(C[n+]1ccccc1Cl)c1ccc(Oc2ccc(C(=O)C[n+]3ccccc3Cl)cc2)cc1`: the growth inhibition in assay [1] (setting [7]) is -34% (inactive); in assay [1] (setting [8]), 0% (inactive); in assay [1] (at 50.0 µM) it was 90.6% (active); in assay [2] (setting [7]), -5% (inactive); in assay [2] (setting [8]), -18% (inactive); in assay [2] (at 50.0 µM), 83.2% (active). For the same molecule, the growth inhibition is -11% (inactive) in assay [3] (setting [7]); -11% (inactive) in assay [3] (setting [8]); 30.5% (inactive) in assay [3] (at 50.0 µM); -14% (inactive) in assay [4] (setting [7]); -15% (inactive) in assay [4] (setting [8]); 91.9% (active) in assay [4] (at 50.0 µM). For the same molecule, the growth inhibition in assay [5] (setting [7]) is -40% (inactive); in assay [5] (setting [8]) it was -28% (inactive); in assay [5] (at 50.0 µM), 89% (active); in assay [6] (setting [7]), -33% (inactive); in assay [6] (setting [8]), -48% (inactive); in assay [6] (at 50.0 µM) it was 80.7% (active).

For the molecule `Cc1ccc2c(c1)C1C(CC2)C2C(=O)OC(=O)C2C2CCc3ccc(C)cc3C21` (stereo not given), the growth inhibition in assay [1] (setting [7]) is 35% (inactive); in assay [1] (setting [8]), 97% (active); in assay [1] (at 50.0 µM), 35.4% (inactive); in assay [2] (setting [7]), 21% (inactive); in assay [2] (setting [8]), 98% (active); in assay [2] (at 50.0 µM), 14.3% (inactive). Besides, the growth inhibition in assay [3] (setting [7]) is 6% (inactive); in assay [3] (setting [8]), 99% (active); in assay [3] (at 50.0 µM), 1.35% (inactive); in assay [4] (setting [7]) it was 20% (inactive); in assay [4] (setting [8]) it was 90% (active); in assay [4] (at 50.0 µM) it was 0.4% (inactive). For the same molecule, the growth inhibition in assay [5] (setting [7]) was 19% (inactive); in assay [5] (setting [8]), 97% (active); in assay [5] (at 50.0 µM), 10.3% (inactive); in assay [6] (setting [7]), 29% (inactive); in assay [6] (setting [8]), 98% (active); in assay [6] (at 50.0 µM), 38.4% (inactive).
